Vif inh: HIV Vif self-association inhibitors, primary screen, imaging, HEK293T, single point; 340,000 compounds, 0.35% hits; HEK293T cells, Vif self-association by quenched fluorescence, 24 h; AID 602346, 2012; inhibition, % at 7.49 µM; in the data active means inhibition above about 50%, passing the limit was not always enough; inconclusive means no clear call, values can overlap the other calls; inactive means below about 31%
HSF1 inhib: HSF1 inhibitors in luciferase reporter cells, primary screen, cell-based, NIH3T3, luminescence; NIH3T3-HGL HSE-luciferase, MG132-induced, luminescence 8 h; active compounds read low; activity change, negative = inhibition, % at 7.5 µM (by protocol); 300,000 compounds, 0.77% hits; AID 2098, 2009;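 active means more than half of replicate wells show activity change below -50%, luminescence cut by over half; inconclusive means some wells, but at most half, below -50%; inactive means no replicate well below -50%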;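 further: luciferase reports HSF-1 transcriptional activity via heat shock element; 0% = median of DMSO wells and -100% = zero luminescence signal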
esBAF inh: Bmi1 luciferase reporter increase in mESCs, primary screen, esBAF inhibitor project, mouse ES cells, Bmi1 luciferase knock-in, single point; 24 h; 100% = twice the neutral-well signal; reporter increase, % at 12.5 µM; 350,000 compounds, 2% hits; AID 602393, 2012; in the data active means activation above about 40%; inconclusive means no clear call, values can overlap the other calls;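 further: 0% = median of the plate's neutral control wells and 100% = double that signal; a rise in the Bmi1 reporter signal indicates esBAF inhibition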
HSF-1 act: HSF-1 activators, primary screen, NIH3T3-HGL cells, MG132 stress, luminescence, single point | activation, % at 9 µM | 300,000 compounds, 1.7% hits | NIH3T3-HGL HSF-1 luciferase reporter, 8 h; 100% = twice DMSO control signal;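 active means mean replicate activation of at least 50% with a set share of replicates each reaching 50%; inconclusive means only one of those two conditions met; inactive means mean below 50% and too few replicates reaching it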;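 further: 0% = median of the neutral control wells and 100% = twice that signal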
Starred values were filed as active, the others as inactive; ? = inconclusive; / = not tested or not shown; ! = not confirmed by another sample. Shown are actives, neighbours in structure and some others; about 3.4% of the full set was active somewhere.

SMILES | Vif inh | HSF1 inhib | esBAF inh | HSF-1 act
COc1ccc(S(=O)(=O)N/N=c2\oc3c(OC)cccc3cc2S(=O)(=O)c2ccc(C)cc2)cc1OC | -1 | 59 | / | 86*
Cc1ccc(S(=O)(=O)Nc2ccc3c(c2)C(=O)N([C@@H](C)CO)C[C@@H](C)[C@H](CN(C)C(=O)C2CCCCC2)OCCCC[C@@H](C)O3)cc1 | / | / | 6 | /
COc1ccc([C@H]2CC(=O)C=C(c3cccc(C#N)c3)C2)cc1 | -4 | / | 45* | /
CC(C)CC(NS(=O)(=O)c1ccc2c(c1)oc(=O)n2C)C(=O)NC1CCCc2ccccc21 (configuration not stated) | -1 | 30 | -7 | 62*
CC1(C)Nc2ccccc2C(=O)N1c1ccc(Br)cc1 | -11 | 22 | / | 46
O=c1cc(-c2ccsc2)oc2ccc(-c3ccc4cc[nH]c4c3)cc12 | -6 | / | 59* | /
O=C(CCC(=O)N1CCN(c2ccc(O)cc2)CC1)c1ccc(Br)cc1 | / | 40 | / | 91*
Cc1ccc2[nH]c3c(N4CCc5ccccc5C4)ncnc3c2c1 | -45 | 52 | / | 92*
Cc1noc(C)c1NC(=O)N(C)C[C@@H]1Oc2ncc(C#Cc3ccccc3)cc2C(=O)N([C@H](C)CO)C[C@@H]1C | / | / | -4 | /
O=C(C[C@H]1C[C@H]2c3cc(NC(=O)Nc4ccccc4)ccc3O[C@H]2[C@@H](CO)O1)NCc1cccnc1 | / | / | 5 | /
Cc1ccc(NC(=S)NC(=O)C2CC2)c(C)c1 | -7 | 11 | 50* | 13
COc1ccc2c(c1)c(=O)oc1cc(OCC(=O)NCC3CCC(C(=O)O)CC3)ccc12 (configuration not stated) | 55* | -5 | 3 | 9
O=C(NCCc1ccccc1)c1ccc(Br)o1 | -8 | 21 | 49* | 35
O=C(O)COCc1nc2ccccc2s1 | 5 | 0 | -10 | -9
Cc1ccc(S(=O)(=O)Nc2ccc3c(c2)CC(=O)N([C@H](C)CO)C[C@H](C)[C@H](CN(C)Cc2ccc(Oc4ccccc4)cc2)O3)cc1 | / | / | 1 | /
COCC#Cc1cnc2c(c1)C(=O)N([C@H](C)CO)C[C@@H](C)[C@@H](CN(C)Cc1ccc3c(c1)OCO3)O2 | / | / | -4 | /
CCOc1cc(/C=N/NC(=O)Cn2nc([N+](=O)[O-])cc2C)cc(Br)c1OCc1ccccc1C | -9 | 28 | -5 | 71*
CSc1ccccc1NC(=S)Nc1ccc(S(N)(=O)=O)cc1 | -2 | 13 | / | 54*
O=C(CN(Cc1ccc(F)cc1)C(=O)CNS(=O)(=O)c1ccc(Cl)cc1)NCC1CCCO1 (configuration not stated) | 1 | 6 | -2 | 4
COc1ccc(C(=O)c2cc3cccc(OC)c3o2)cc1 | 3 | 16 | 60* | 40
C[C@@H]1CCCCO[C@H](CN(C)C(=O)Nc2ccc(C(F)(F)F)cc2)[C@H](C)CN([C@@H](C)CO)C(=O)c2cc(NS(=O)(=O)c3cn(C)cn3)ccc2O1 | / | / | 6 | /
COc1ccc(/C=C/C(=O)NC(=S)Nc2ccccn2)cc1 | 13 | 23 | 48* | 35
C[C@H]1CN([C@@H](C)CO)C(=O)Cc2cc(NC(=O)Cc3cn(C)c4ccccc34)ccc2O[C@@H]1CN(C)S(=O)(=O)c1ccccc1 | / | / | -1 | /
CCOC(=O)Cn1nnnc1C(CC)N(Cc1cc2ccc(C)cc2[nH]c1=O)C1CCCC1 (configuration not stated) | 0 | 53 | -7 | 69*
COc1ccccc1C(O)(C(=O)NN(C(=O)c1ccccc1)c1ccccc1C)c1cccs1 (configuration not stated) | 52* | / | -5 | /
SMILES | Vif inh | HSF1 inhib | esBAF inh | HSF-1 act
COc1ccc(-c2c(C)nn3c(NC4CCCC4)cc(C)nc23)cc1OC | 7 | 27 | 12 | 62*
COc1cc(-c2ccc3oc(-c4ccsc4)cc3c2)cc(OC)c1OC | -5 | 20 | 11 | 12
C[C@H](CO)N1C[C@H](C)[C@@H](CN(C)C(=O)Nc2ccc(F)cc2)Oc2ccc(NS(=O)(=O)c3ccccc3)cc2CC1=O | / | / | 1 | /
Cc1nc2ccccc2nc(C)c1=NOCc1ccccc1Cl | -1 | 22 | / | 55*
CO[C@@H]1CN(C)C(=O)c2ccc(NC(=O)NC3CCCCC3)cc2OC[C@@H](C)N(C)C[C@H]1C | / | / | 1 | /
Cc1cccc(C)c1NC(=O)/C(C#N)=C/c1ccc(-c2ccc(C(=O)O)cc2)o1 | 18 | -11 | 128* | -9
COc1ccc(C(=O)Nc2ccc(S(=O)(=O)N(C)c3ccccc3)cc2)cc1 | -22 | 8 | / | 28
O=C(O)c1ccccc1NN=Cc1ccccc1 | -2 | / | / | /
O=C(CN1CCN(Cc2ccccc2Cl)CC1)N=Nc1c(O)[nH]c2ccccc12 | 6 | 12 | / | 52*
C[C@H](CO)N1C[C@H](C)[C@H](CN(C)C(=O)c2ccccc2F)Oc2ncc(-c3cncnc3)cc2C1=O | / | / | 0 | /
COc1ccc(N(C)C(=O)c2cc3c(s2)-c2c(C)cccc2OC3)c(OC)c1 | 23 | -5 | 8 | 8
Cc1cccc(C)c1N1CCN(c2ccc3nnc(C(F)(F)F)n3n2)CC1 | / | 88 | / | 129*

Bioassay records as filed in PubChem.
